According to PubChem BioAssay AID1788 (Vanderbilt High Throughput Screening Facility, 2009):
Unmarked numbers belong to inactive results. How the calls were made is not given here.

Test system: Phorbol Ester (mouse)
Experiment: PubChem AID 1788
Settings: MDS Pharma lead profiling panel, radioligand binding, at 10 µM, hits give high values

Structure (SMILES): CCOC(=O)N1CCC(NCCNC(=O)c2ccccc2C)CC1
- inhibition: 25%
